Source: PubChem BioAssay (NCI)
This is part of a sample that, as a whole, favours compounds with a hit. Of some 83,000 tested, about 20% had one in any assay.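 Cell lines were cultured in 96-well plates, exposed to a single compound concentration, and assessed for percent growth 48 hours later.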 Values without a mark were called inactive. Calls of active or inactive are those of the source. The calls were made as follows: active = growth percent below 10; inactive = the rest.

Key:
Assay in all cases: NCI-60 one-dose screen, 48 h (100 = growth as untreated, 0 = no growth, -100 = all killed)
Conditions in all cases: 10 µM unless noted
[1] = system: NCI-H23 lung
[2] = system: NCI-H226 lung
[3] = system: NCI-H322M lung
[4] = system: HOP-62 NSCLC
[5] = system: NCI-H460 lung
[6] = system: HOP-92 NSCLC
[7] = system: NCI-H522 lung
[8] = system: A549/ATCC NSCLC
[9] = system: 786-0 renal
[10] = system: COLO 205 colon
[11] = system: DU-145 prostate
[12] = system: K-562 leukemia
[13] = system: MALME-3M melanoma
[14] = system: MDA-MB-231 breast
[15] = system: RXF 393 renal
[16] = system: SF-268 CNS
[17] = system: SF-295 CNS
[18] = system: SF-539 CNS
[19] = system: UACC-257 melanoma
[20] = system: M14 melanoma

Compound	growth [1]	growth [2]	growth [3]	growth [4]	growth [5]	growth [6]	growth [7]	growth [8]	growth [9]	growth [10]	growth [11]	growth [12]	growth [13]	growth [14]	growth [15]	growth [16]	growth [17]	growth [18]	growth [19]	growth [20]
O=[N+]([O-])/C(=C\c1ccco1)c1ccccc1Cl	92.3%	90.3%	80.2%	76.2%	68.1%	33.2%	23.2%	62.3%	9.35% (active)	82.8%	86.1%	67.9%	80.6%	87.9%	67.1%	87%	102%	91.7%	66.7%	66.2%
COc1ccc2nc3cc(Cl)ccc3c(NCCN)c2c1	-33.6% (active)	31.8%	-46% (active)	-85.8% (active)	-71.4% (active)	70.7%	-56.6% (active)	-84.5% (active)	-88.9% (active)	-83.2% (active)	-94.1% (active)	-64.6% (active)	-71% (active)	-71.6% (active)	-85.9% (active)	-53.7% (active)	-92.3% (active)	-72% (active)	101%	-74.7% (active)
COc1ccc(/C(C)=C(\c2ccc(Cl)cc2)c2ccc(OCCN3CCCC3)cc2)cc1	58.8%	85%	49.6%	59.2%	2.86% (active)	56.4%	69.9%	25.5%	-31.6% (active)	-29.9% (active)	62.6%	-1.6% (active)	4.84% (active)	25.5%	32.6%	51.8%	-7.32% (active)	45.9%	-26.8% (active)	-13.7% (active)
COc1cc(-c2nc3ccc(C)cc3[nH]2)ccc1OCC(=O)N=Nc1c(O)[nH]c2ccc(Cl)cc12	23.2%	86.8%	36.9%	18.3%	-56.1% (active)	2.42% (active)	20.6%	29.7%	-82.5% (active)	-15.9% (active)	22.9%	-39.3% (active)	-26.9% (active)	-61.6% (active)	-40.7% (active)	31.4%	-7.5% (active)	-80% (active)	39.4%	3.17% (active)
COc1ccc(Nc2ncccc2NC(=O)c2cn(Cc3cccc(Oc4ccccc4)c3)nn2)cc1OC	76%	92.4%	83.7%	88%	97.4%	81.6%	77.1%	86.7%	90.5%	81.4%	84%	28.7%	87.4%	67.9%	86.3%	61.7%	84.2%	95%	92.4%	72.5%
Cc1cccc(N2CCN(C(=S)c3ccc4c(c3)OCO4)CC2)c1	31.3%	57.2%	33.2%	28.9%	8.2% (active)	74.4%	-25.2% (active)	31.7%	30.2%	-36% (active)	11%	14%	21.8%	45.3%	-15.1% (active)	47.2%	2.38% (active)	-26.9% (active)	32.5%	-4.87% (active)
O=C(/C=C/C12c3ccccc3C(c3ccccc31)C1C(=O)NC(=O)C12)c1ccc(F)cc1 (stereo not given)	9.23% (active)	36.9%	-4.89% (active)	-45.3% (active)	2.15% (active)	-30.9% (active)	2.09% (active)	10.6%	-9.86% (active)	-45.4% (active)	22.2%	6.1% (active)	20.2%	11.9%	-35.4% (active)	31.3%	11.5%	6.05% (active)	27.3%	10.2%
COc1ccc(Cc2cnc(NC(=O)c3sc4ccccc4c3Cl)s2)cc1	28.4%	49.7%	50.8%	26.3%	4.16% (active)	79.8%	-14.2% (active)	24.4%	36.7%	10.2%	25%	7% (active)	56.6%	41.9%	1.01% (active)	52.9%	14.9%	-19.4% (active)	49.8%	10.2%
CCCCn1sc(=O)n(Cc2ccc(CNC(=O)OCc3ccc4c(Cl)cc(Cl)c(O)c4n3)cc2)c1=O	75.3%	73.2%	61.5%	40.4%	26.5%	74.5%	69.9%	48.7%	67.9%	98.1%	58.5%	42.9%	73%	84.4%	74.3%	67.1%	34.5%	78%	97.6%	60.7%
O=C(CN1CCN(c2cc3c(cc2F)c(=O)c(C(=O)O)cn3C2CC2)CC1)N/N=C/c1ccncc1	102%	100%	96.3%	92.2%	106%	94.1%	96.5%	86.8%	90.8%	108%	106%	91.7%	103%	98.4%	110%	92.8%	96.6%	95.6%	87.9%	96.1%
Fc1ccc2c(c1)c(-c1nc(-c3c[nH]c4ncccc34)cs1)cn2CCCN1CCOCC1	76%	59.3%	80.9%	49.9%	37.8%	23.5%	41.3%	42.6%	57.3%	18.1%	79.8%	1.71% (active)	59.2%	36%	39.5%	50.8%	27.5%	67.3%	83%	34.7%
C[Se]C(=O)CC1=C2C=C(F)C=CC2/C(=C\c2ccc(S(C)=O)cc2)C1C (stereo not given)	13.5%	1.21% (active)	14.1%	-24.3% (active)	-1% (active)	-41.4% (active)	12.9%	-60.1% (active)	3.8% (active)	-17.4% (active)	-50.5% (active)	28.6%	-68.7% (active)	-46% (active)	6.68% (active)	-28.2% (active)	11.3%	-30.3% (active)	-21.5% (active)	7.44% (active)
O=C1Nc2ccccc2C2c3cccn3-c3ccccc3N12 (stereo not given)	81%	89.5%	83%	58.2%	88.9%	57.8%	8.49% (active)	61.7%	87.8%	60.5%	94.8%	23.9%	71.7%	47.1%	51.7%	79%	78.6%	83.2%	77.6%	53%
Cc1ccccc1CNc1c2ccccc2nc2ccccc12	23.4%	31.5%	29%	28.1%	6.94% (active)	-1.03% (active)	50%	19.7%	24.3%	-18.5% (active)	30.6%	5.04% (active)	15.2%	39.9%	7.78% (active)	42.9%	29.5%	3.3% (active)	32.7%	13.1%
C=CC(=O)N1CCN(c2ccc3cccc(NC(=O)c4cnc(C)cn4)c3n2)CC1	66.7%	42.9%	21.2%	41.1%	34.7%	42.7%	10.4%	27.3%	24.8%	59.3%	29.1%	36.5%	30.5%	36.7%	11.4%	37.6%	61.5%	35.1%	37.2%	41.2%
COc1ccc(Cl)cc1Nc1nc(C(F)(F)F)ccc1C(=O)N/N=C/c1ccccc1Cl	16.9%	17.3%	1.34% (active)	18.3%	4.25% (active)	-47.7% (active)	-13.9% (active)	10.9%	11.8%	-59.5% (active)	14.6%	2.37% (active)	11%	-7.46% (active)	0.498% (active)	13.6%	-12.1% (active)	-7.07% (active)	2.7% (active)	15.2%
